Bioassay records as filed in PubChem BioAssay.
Shn3 3UTR inh = reduces Shn3 3'UTR luciferase signal in osteoblasts | Clone20 osteoblast Shn3 3'UTR firefly luciferase, 24 h | inhibition, % at 12.5 µM | hit rate 0.52% among 360,000;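 active = mean inhibition of at least 75% with every replicate also reaching 75%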;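 also: 0% = median of neutral control wells and 100% = pilot-screen positive control compound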
PAX8 inh HTS = PAX8 transcriptional activity inhibition; RMG-I TPO-luciferase reporter, SteadyGlo, 24 h; inhibition, % at 12.6 µM; hit rate 1.2% among 360,000; AID 652154;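 active = mean replicate inhibition at least 60% with every replicate also reaching 60%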;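 also: luciferase light reporting Pax8 driven TPO promoter activity; plate controls were median of neutral control wells for no effect and mitoxantrone controls for full effect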
EWS-Fli inh = blocks EWS/Fli oncoprotein-driven transcription; A673 NR0B1-luciferase reporter, viability-normalised; AID 651661; inhibition, % at 12.6 µM; hit rate 0.67% among 350,000;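 active = mean inhibition of at least 50% after viability correction, with every replicate also passing that limit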;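 also: firefly luciferase signal divided by Alamar Blue viability fluorescence both relative to DMSO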
MITF TRPM1 inh = reduces MITF-dependent TRPM1 promoter luciferase signal; SK-MEL-5 TRPM1 promoter luciferase, 24 h; inhibition, % at 12.5 µM; hit rate 0.83% among 330,000;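 active = mean inhibition across replicates of 60% or more, whatever share of single replicates reaches that level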
LGR2 inh = Drosophila LGR2 receptor signaling inhibition | HEK293 LGR2, CRE-luciferase, bursicon-stimulated, 4 h | inhibition, % at 9.99 µM | hit rate 0.35% among 380,000;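 active = drop in luminescence signal, shown as inhibition above about 50% in the replicate tests, limit read from the data, passing the limit was not always enough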;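 also: agonist challenge used bursicon conditioned medium at about half maximal strength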
LMP1 NFkB inh = inhibitors of Epstein-Barr LMP1-induced NF-kappaB reporter; LMP1-induced NF-kappaB luciferase reporter cells, luminescence; inhibition, % at 12.5 µM; hit rate 0.69% among 350,000; AID 504558; in the data active = inhibition above about 41%;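 also: 0% = neutral control wells and 100% = reference inhibitor control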
Starred values were filed as active, the others as inactive. A selection: hits, their analogues and other compounds. The true share with any hit is near 2.2%.

`O=C(C[C@H]1C=C[C@@H](NC(=O)Cc2cccnc2)[C@@H](CO)O1)Nc1ccc(-c2ccccc2)cc1` gave EWS-Fli inh -2 and LGR2 inh 6.
Cc1ccc(NC2=CC(=O)C(=O)c3ccccc32)c(C)c1 was read as Shn3 3UTR inh 37, PAX8 inh HTS 27, EWS-Fli inh 33, LGR2 inh 37 and LMP1 NFkB inh 1.
C[C@@H]1CN([C@@H](C)CO)C(=O)Cc2cc(N(C)C)ccc2O[C@H]1CN(C)C(=O)Nc1ccc2c(c1)OCO2 was read as PAX8 inh HTS -11, EWS-Fli inh -6 and LGR2 inh 1.
Cc1ccc(O)c(N=CC2=C(O)c3ccccc3C2=O)c1 was read as Shn3 3UTR inh -38, PAX8 inh HTS -92, MITF TRPM1 inh -34 and LMP1 NFkB inh -23.
C[C@@H]1CCCCO[C@H](CN(C)Cc2ccc3c(c2)OCO3)[C@@H](C)CN([C@@H](C)CO)C(=O)c2cc(NC(=O)Nc3cccc4ccccc34)ccc2O1 was read as PAX8 inh HTS 39, EWS-Fli inh 64* and LGR2 inh -10.
`Cc1ccccc1N1Cc2ccccc2C1=O` gave Shn3 3UTR inh -35, PAX8 inh HTS 5, EWS-Fli inh -4, LGR2 inh -22 and LMP1 NFkB inh 0.
`COc1cccc(Nc2nc(NCC3CCCO3)c3ccccc3n2)c1` (stereo unspecified) gave Shn3 3UTR inh 88*, MITF TRPM1 inh 32 and LMP1 NFkB inh -15.
For COc1ccc(-c2ccc3c(c2)[C@@H]2[C@@H](CCN2C(=O)C2CCCCC2)[C@H](CO)N3C)cc1 the results were PAX8 inh HTS 93*, EWS-Fli inh 13 and LGR2 inh 15.
For O=C(Nc1ccccn1)c1ccc(-c2ccccc2)cc1 the results were Shn3 3UTR inh 13, PAX8 inh HTS -1, EWS-Fli inh 73*, MITF TRPM1 inh 13, LGR2 inh 70* and LMP1 NFkB inh 47*.
For O=C(/C=C/c1ccccc1)c1ccc2c(c1)OCO2 the results were Shn3 3UTR inh -37, PAX8 inh HTS -66, EWS-Fli inh -41, MITF TRPM1 inh -80, LGR2 inh -70 and LMP1 NFkB inh -16.
CCS(=O)(=O)N1CC2(CN(Cc3ccc(OC)cc3)[C@@H](CO)c3c2c2ccc(OC)cc2n3C)C1 was read as EWS-Fli inh 4 and LGR2 inh 22.
C[C@@H]1CCCCO[C@H](CN(C)C)[C@H](C)CN([C@H](C)CO)C(=O)c2cc(NC(=O)Nc3cccc4ccccc34)ccc2O1 was read as PAX8 inh HTS 84*, EWS-Fli inh -6 and LGR2 inh -4.
For CCN(CC)CCOc1ccc2c(c1)C(=NO)c1cc(OCCN(CC)CC)ccc1-2 the results were Shn3 3UTR inh -2, MITF TRPM1 inh 103*, LGR2 inh 7 and LMP1 NFkB inh -65.
`CN1CCC(NC(=O)c2cccc(Oc3ccccc3)c2)CC1` gave Shn3 3UTR inh 19, EWS-Fli inh 7, MITF TRPM1 inh -1, LGR2 inh 1 and LMP1 NFkB inh 2.
Screening O=C(Nc1ccc2c(c1)OCO2)N[C@H]1CC[C@H](CCNC(=O)C2CC2)O[C@@H]1CO returned PAX8 inh HTS -16, EWS-Fli inh -12 and LGR2 inh 3.
`O=C(c1ccccc1)N(C(=O)c1ccccc1)c1ncnc2c1C(c1ccccc1)c1c(ccc3ccccc13)O2` (stereo unspecified) gave Shn3 3UTR inh 21, PAX8 inh HTS 72*, EWS-Fli inh 20, MITF TRPM1 inh 8, LGR2 inh -1 and LMP1 NFkB inh -16.
Screening CCC(=O)N1C[C@@H](C)[C@@H](OC)CN(C)C(=O)c2ccc(NC(=O)Nc3ccc(Cl)cc3)cc2OC[C@H]1C returned PAX8 inh HTS 18, EWS-Fli inh -1 and LGR2 inh 11.
`O=C(/C=C/c1ccc([N+](=O)[O-])s1)N1CCCC1` gave Shn3 3UTR inh -3, PAX8 inh HTS inconclusive, EWS-Fli inh 1, MITF TRPM1 inh 85*, LGR2 inh 8 and LMP1 NFkB inh -71.
